Drawing on PubChem BioAssay (EPA / NIEHS), this text covers outcome and AC50 for 7 compounds.

Each structure is given as a SMILES string. Activity calls are given as the source filed them. The calls were made as follows: active = hit-call score of the fitted dose curve at least 0.9, where 1 is the maximum; inactive = score below 0.9.

A word on the AC50: it is the midpoint of the concentration-response curve, whichever way the signal moves.

The nature of assay [1]: ATG_CRE_CIS: Attagene CIS-FACTORIAL HepG2 Assay for human cAMP Responsive Element (CRE) binding protein 3 (AID 2282926). The conditions noted are these: HepG2 CRE cis-reporter, Attagene multiplexed mRNA; actives raise or lower the signal. Put shortly: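 Induced reporter mRNA from a CRE cis element, measured in HepG2 among many multiplexed units at 24 h. Detection used RT-PCR plus capillary electrophoresis of fluorescent fragments; DMSO served as negative control.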

Assay [2] has as its target CCAAT/enhancer-binding protein beta (Homo sapiens) (UniProt P17676). As to the kind of experiment: ATG_C_EBP_CIS: Attagene CIS-FACTORIAL HepG2 Assay for human CCAAT/Enhancer Binding Protein (C/EBP) beta (AID 2282927). The following applies: HepG2 Attagene cis-factorial transcription factor reporter; actives raise or lower the signal. Put shortly: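 Following a 24 h incubation with test chemical, transfected HepG2 cells yielded RNA whose reporter transcripts were quantified by RT-PCR and fluorescent capillary electrophoresis, with DMSO serving as baseline for bidirectional fitting.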

A short description of assay [3]: ATG_CMV_CIS: Attagene CIS-FACTORIAL HepG2 Assay for human CMV (Internal Marker) (AID 2282928).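 Also: endpoint acts as a background internal control marker rather than a target.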 The following applies: HepG2 CMV promoter reporter, transcription factor profiling; actives raise or lower the signal. Summed up: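 24 h chemical treatment, HepG2 with transient multi-reporter transfection; RNA → oligo(dT) RT → PCR → 6-FAM extension → HpaI digest → CE fluorescence. Bidirectional fit, DMSO negative control.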

Assay [4] deals with Aryl hydrocarbon receptor (Homo sapiens) (UniProt P35869). The experiment in a line: ATG_Ahr_CIS: Attagene CIS-FACTORIAL HepG2 Assay for human Aryl Hydrocarbon Receptor (Ahr) (AID 2282930). The conditions noted are these: HepG2 AhR cis-factorial reporter transcription; actives raise or lower the signal. Summed up: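 Values derive from bidirectional fitting against DMSO negative control. Underlying signal: cis-element reporter mRNA in transiently transfected HepG2, harvested 24 h post-dose and measured by RT-PCR plus capillary electrophoresis.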

Assay [5] in a line: ATG_AP_1_CIS: Attagene CIS-FACTORIAL HepG2 Assay for human Activator Protein 1 (AP-1) (AID 2282931). The conditions noted are these: HepG2 Attagene cis-factorial AP-1 reporter mRNA; actives raise or lower the signal. Summed up:
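Transient MRTU transfection of HepG2 → 24 h chemical treatment → RNA isolation, RT-PCR, 6-FAM labelling, HpaI digest → capillary electrophoresis. Fit: bidirectional, DMSO negative control.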

Assay [6] is described as follows: ATG_AP_2_CIS: Attagene CIS-FACTORIAL HepG2 Assay for human Activator Protein 2 (AP-2) (AID 2282932). The following applies: HepG2 AP-2 cis-reporter, Attagene transcription factor profiling; actives raise or lower the signal. Summed up: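 Assay in transfected HepG2 with promoter-regulated reporters, 24 h incubation after dosing. Signal is reporter mRNA fluorescence (RT-PCR, capillary electrophoresis), analysed for both increases and decreases relative to DMSO controls.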

Assay [7] can be described thus: ATG_BRE_CIS: Attagene CIS-FACTORIAL HepG2 Assay for human Bone Morphogenetic Protein (BMP) Response Element (BRE) (AID 2282933). The following applies: HepG2 BMP response element reporter, Attagene transcription factor profiling; actives raise or lower the signal. Put shortly:
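HepG2 cells transiently transfected with multiplexed cis-element reporter units were dosed with chemical for 24 h. Reporter mRNA was measured by RT-PCR with fluorescent labelling, HpaI digestion and capillary electrophoresis; bidirectional fitting relative to DMSO.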

Assay [8] concerns the target Retinoic acid receptor alpha (Homo sapiens) (UniProt P10276). The experiment in a line: ATG_DR5_RAR_CIS: Attagene CIS-FACTORIAL HepG2 Assay for human Retinoic Acid Receptor Alpha (RARE), DR5 submotif (AID 2282934).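 As to AC50: reporter responds to endogenous RAR alpha beta and gamma in HepG2 not RARA alone.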 The conditions noted are these: HepG2 Attagene cis-factorial RARE DR5 reporter, mRNA; actives raise or lower the signal. Summed up:
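Endpoint fitted in both directions relative to DMSO as negative control. It reflects DR5 cis-element reporter mRNA induction in transiently transfected HepG2 cells, measured 24 h after dosing through RT-PCR and fluorescent capillary electrophoresis.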

Assay [9] has as its target Transcription factor E2F1 (Homo sapiens) (UniProt Q01094). The experiment in a line: ATG_E2F_CIS: Attagene CIS-FACTORIAL HepG2 Assay for human E2F Transcription Factor 1 (AID 2282935). The conditions noted are these: HepG2 Attagene cis-reporter, E2F reporter RNA transcripts; actives raise or lower the signal. Put shortly:
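In this cis-factorial format, endogenous factor activity drives transfected reporters in HepG2; transcripts collected at 24 h are quantified by fluorescence after RT-PCR and capillary separation.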

The nature of assay [10]: ATG_M_61_CIS: Attagene CIS-FACTORIAL HepG2 Assay for M61 Transcription Factor (Internal Marker) (AID 2282937). The following applies: HepG2 Attagene CIS-FACTORIAL M61 internal marker reporter; actives raise or lower the signal. Put shortly: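 Human liver HepG2, transient MRTU transfection (cis promoter elements), 24 h compound. Total RNA → oligo(dT) RT → PCR → FAM label → HpaI → CE. Internal background marker; bidirectional fitting, DMSO = baseline.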

A short description of assay [11]: ATG_EGR_CIS: Attagene CIS-FACTORIAL HepG2 Assay for human Early Growth Response 1 (EGR1) (AID 2282938). The conditions noted are these: HepG2 Attagene CIS-FACTORIAL EGR reporter mRNA; actives raise or lower the signal. Put shortly:
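Transient transfection of human HepG2 with multiple cis-regulated reporter units, chemical exposure 24 h, total RNA isolated. Reverse transcription, PCR, fluorescent labelling and capillary electrophoresis quantify reporter transcripts; activity fitted bidirectionally against DMSO.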

The nature of assay [12]: ATG_M_19_CIS: Attagene CIS-FACTORIAL HepG2 Assay for M19 Transcription Factor (Internal Marker) (AID 2282939). The conditions noted are these: HepG2 Attagene CIS-FACTORIAL M19 internal marker reporter; actives raise or lower the signal. Summed up: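 HepG2 cells transiently transfected with cis-regulated multiple reporter transcription units were dosed for 24 h; reporter mRNA was quantified by RT-PCR, 6-FAM primer-extension labelling, HpaI digestion and capillary electrophoresis, with bidirectional fitting against DMSO baseline.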

Assay [13] is described as follows: ATG_Ets_CIS: Attagene CIS-FACTORIAL HepG2 Assay for human Erythroblast Transformation Specific (ETS) (AID 2282941). The conditions noted are these: HepG2 ETS cis-reporter transcription, actives raise or lower the signal. Summed up: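 Cis-regulated reporter mRNA induction in HepG2 (transient transfection), 24 h exposure, RT-PCR plus capillary electrophoresis detection; DMSO serves as negative control and baseline.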

The target in assay [14] is Hepatocyte nuclear factor 3-beta (Homo sapiens) (UniProt Q9Y261). As to the kind of experiment: ATG_FoxA2_CIS: Attagene CIS-FACTORIAL HepG2 Assay for human Forkhead box A2 (FOXA2) (AID 2282942). The conditions noted are these: HepG2 cis-reporter transcription factor activity, 24 h; actives raise or lower the signal. Summed up: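 Transient MRTU transfection of HepG2 liver cells; 24 h treatment; total RNA → oligo(dT) RT → PCR → FAM primer extension → HpaI cut → CE. Bidirectional fit vs DMSO.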

The nature of assay [15]: ATG_FoxO_CIS: Attagene CIS-FACTORIAL HepG2 Assay for human Forkhead box O (FoxO) (AID 2282943). The following applies: HepG2 Attagene cis-reporter, FoxO element, mRNA; actives raise or lower the signal. Summed up:
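Values reflect reporter mRNA induction or loss in HepG2 cells 24 h post-dosing, fitted bidirectionally with DMSO as negative control and baseline. Detection used RT-PCR and fluorescence capillary electrophoresis.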

Assay [16] in a line: ATG_GATA_CIS: Attagene CIS-FACTORIAL HepG2 Assay for human GATA Binding Protein (AID 2282944). The following applies: HepG2 GATA cis-element reporter, Attagene multiplex mRNA; actives raise or lower the signal. Put shortly:
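HepG2 cells transiently transfected with multiplexed cis-element reporter units reflecting endogenous transcription factor activity; reporter mRNA measured after 24 h dosing by RT-PCR, 6-FAM labeling, HpaI digestion and capillary electrophoresis. Bidirectional fitting versus DMSO baseline.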

Assay [17] is described as follows: ATG_GLI_CIS: Attagene CIS-FACTORIAL HepG2 Assay for human Zinc Finger Protein GLI1 (AID 2282945). The conditions noted are these: HepG2, Attagene cis-factorial reporter mRNA, GLI element; actives raise or lower the signal. Put shortly:
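HepG2 cells transiently transfected with cis-promoter multiplexed reporter units report endogenous transcription factor activity. After 24 h chemical exposure, reporter mRNA was quantified by RT-PCR, 6-FAM labelling, HpaI digestion and capillary electrophoresis, with bidirectional fitting against DMSO.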

In assay [18] the target is Bile acid receptor (Homo sapiens) (UniProt Q96RI1). The experiment in a line: ATG_IR1_CIS: Attagene CIS-FACTORIAL HepG2 Assay for human Nuclear Receptor Subfamily 1 Group H Member 4 (NR1H4), IR1 submotif (AID 2282946). The conditions noted are these: IR1 reporter transcription, actives raise or lower the signal. Summed up: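 Readout: reporter transcript levels by RT-PCR with fluorescent capillary electrophoresis, from HepG2 cells transiently transfected with multiplexed cis-regulated reporters and dosed 24 h. Gain- or loss-of-signal fitted versus DMSO negative control.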

The nature of assay [19]: ATG_DR4_LXR_CIS: Attagene CIS-FACTORIAL HepG2 Assay for human Liver X Receptor (LXR), DR4 submotif (AID 2282929). The conditions noted are these: HepG2 Attagene DR4 cis-reporter, mRNA transcription; actives raise or lower the signal. Put shortly: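 HepG2, transient MRTU transfection, cis-element (DR4) promoter; 24 h compound exposure; total RNA → oligo(dT) RT → PCR → 6-FAM primer extension → HpaI cut → CE. Gain/loss vs DMSO, bidirectional fit.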

A short description of assay [20]: ATG_E_Box_CIS: Attagene CIS-FACTORIAL HepG2 Assay for human Enhancer Box (E-box) (AID 2282936). The conditions noted are these: HepG2 E-box cis-reporter transcription, actives raise or lower the signal. Put shortly: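 Measured 24 h post-dosing in HepG2 cells transfected with multiple cis-regulated reporter units, signal being reporter mRNA induction detected by fluorescent RT-PCR with capillary electrophoresis; gain or loss fitted against DMSO.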

CCAAT/enhancer-binding protein beta (Homo sapiens), sequence (P17676 whole entry, looked up): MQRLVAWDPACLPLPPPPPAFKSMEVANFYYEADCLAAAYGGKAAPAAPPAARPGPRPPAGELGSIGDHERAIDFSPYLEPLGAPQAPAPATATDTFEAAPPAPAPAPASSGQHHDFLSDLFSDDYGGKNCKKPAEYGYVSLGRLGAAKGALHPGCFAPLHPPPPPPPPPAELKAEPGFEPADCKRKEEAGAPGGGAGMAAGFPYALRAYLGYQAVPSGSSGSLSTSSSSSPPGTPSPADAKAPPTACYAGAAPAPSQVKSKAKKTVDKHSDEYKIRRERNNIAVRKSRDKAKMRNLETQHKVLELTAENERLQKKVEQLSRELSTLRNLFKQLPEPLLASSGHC
Hepatocyte nuclear factor 3-beta (Homo sapiens), sequence (Q9Y261 whole entry, looked up): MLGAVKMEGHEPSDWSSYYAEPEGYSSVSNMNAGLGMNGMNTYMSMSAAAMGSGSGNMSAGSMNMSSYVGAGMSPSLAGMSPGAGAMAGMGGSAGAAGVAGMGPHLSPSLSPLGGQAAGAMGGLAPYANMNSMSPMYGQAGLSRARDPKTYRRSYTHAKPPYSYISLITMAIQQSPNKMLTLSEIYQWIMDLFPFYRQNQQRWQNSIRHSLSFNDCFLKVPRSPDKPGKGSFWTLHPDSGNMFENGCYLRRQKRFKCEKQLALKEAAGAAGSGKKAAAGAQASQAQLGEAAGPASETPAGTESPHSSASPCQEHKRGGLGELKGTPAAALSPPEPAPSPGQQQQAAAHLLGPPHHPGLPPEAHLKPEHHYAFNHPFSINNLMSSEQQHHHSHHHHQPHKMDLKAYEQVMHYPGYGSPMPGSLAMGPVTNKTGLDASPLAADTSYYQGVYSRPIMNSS
Aryl hydrocarbon receptor (Homo sapiens), sequence (P35869 whole entry, looked up): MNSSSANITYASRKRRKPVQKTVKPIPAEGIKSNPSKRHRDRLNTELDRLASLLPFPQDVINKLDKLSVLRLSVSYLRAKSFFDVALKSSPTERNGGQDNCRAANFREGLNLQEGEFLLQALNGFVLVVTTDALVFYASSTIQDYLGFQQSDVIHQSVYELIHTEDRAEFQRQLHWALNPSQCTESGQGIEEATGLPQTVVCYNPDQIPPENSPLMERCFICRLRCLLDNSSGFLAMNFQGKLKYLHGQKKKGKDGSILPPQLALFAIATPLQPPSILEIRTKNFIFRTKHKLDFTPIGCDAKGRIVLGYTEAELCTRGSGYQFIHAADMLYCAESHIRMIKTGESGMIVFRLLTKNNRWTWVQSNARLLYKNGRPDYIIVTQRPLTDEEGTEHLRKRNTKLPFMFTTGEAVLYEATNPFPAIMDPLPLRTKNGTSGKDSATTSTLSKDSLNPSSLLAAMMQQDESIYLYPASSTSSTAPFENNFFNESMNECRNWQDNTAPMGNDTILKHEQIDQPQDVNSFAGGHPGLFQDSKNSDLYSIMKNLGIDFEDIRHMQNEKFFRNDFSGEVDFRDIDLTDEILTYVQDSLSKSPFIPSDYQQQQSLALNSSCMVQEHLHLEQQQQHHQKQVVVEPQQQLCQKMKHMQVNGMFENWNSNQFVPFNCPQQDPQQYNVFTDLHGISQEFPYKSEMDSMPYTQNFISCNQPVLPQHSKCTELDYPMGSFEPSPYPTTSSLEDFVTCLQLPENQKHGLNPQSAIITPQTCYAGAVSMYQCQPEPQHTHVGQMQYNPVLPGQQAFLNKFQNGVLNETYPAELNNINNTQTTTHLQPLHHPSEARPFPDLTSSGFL
Bile acid receptor (Homo sapiens), sequence (Q96RI1 whole entry, looked up): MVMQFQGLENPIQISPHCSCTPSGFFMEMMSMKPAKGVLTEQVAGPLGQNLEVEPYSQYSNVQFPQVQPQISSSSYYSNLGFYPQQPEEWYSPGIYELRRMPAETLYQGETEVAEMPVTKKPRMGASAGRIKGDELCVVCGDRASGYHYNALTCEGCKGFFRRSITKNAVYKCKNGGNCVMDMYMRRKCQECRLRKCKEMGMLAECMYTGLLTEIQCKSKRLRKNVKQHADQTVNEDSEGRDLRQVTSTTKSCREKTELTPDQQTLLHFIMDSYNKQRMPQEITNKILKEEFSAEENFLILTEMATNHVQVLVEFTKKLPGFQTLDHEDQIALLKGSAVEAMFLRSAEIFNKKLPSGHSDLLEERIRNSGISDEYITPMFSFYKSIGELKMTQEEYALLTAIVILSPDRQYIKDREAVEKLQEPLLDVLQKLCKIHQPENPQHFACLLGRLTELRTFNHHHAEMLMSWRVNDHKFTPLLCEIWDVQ
Retinoic acid receptor alpha (Homo sapiens), sequence (P10276 whole entry, looked up): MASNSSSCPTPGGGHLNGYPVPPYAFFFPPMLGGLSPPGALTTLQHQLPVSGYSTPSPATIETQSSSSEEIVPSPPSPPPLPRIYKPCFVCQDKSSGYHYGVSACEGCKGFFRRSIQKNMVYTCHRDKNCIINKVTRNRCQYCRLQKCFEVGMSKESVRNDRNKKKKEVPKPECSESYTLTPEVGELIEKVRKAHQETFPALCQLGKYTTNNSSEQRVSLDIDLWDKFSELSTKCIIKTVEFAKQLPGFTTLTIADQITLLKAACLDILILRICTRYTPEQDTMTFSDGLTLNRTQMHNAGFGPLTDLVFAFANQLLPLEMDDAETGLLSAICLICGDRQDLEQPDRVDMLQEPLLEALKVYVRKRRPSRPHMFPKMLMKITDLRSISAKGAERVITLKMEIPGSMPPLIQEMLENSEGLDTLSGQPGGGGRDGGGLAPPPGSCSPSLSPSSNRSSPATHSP
Transcription factor E2F1 (Homo sapiens), sequence (Q01094 whole entry, looked up): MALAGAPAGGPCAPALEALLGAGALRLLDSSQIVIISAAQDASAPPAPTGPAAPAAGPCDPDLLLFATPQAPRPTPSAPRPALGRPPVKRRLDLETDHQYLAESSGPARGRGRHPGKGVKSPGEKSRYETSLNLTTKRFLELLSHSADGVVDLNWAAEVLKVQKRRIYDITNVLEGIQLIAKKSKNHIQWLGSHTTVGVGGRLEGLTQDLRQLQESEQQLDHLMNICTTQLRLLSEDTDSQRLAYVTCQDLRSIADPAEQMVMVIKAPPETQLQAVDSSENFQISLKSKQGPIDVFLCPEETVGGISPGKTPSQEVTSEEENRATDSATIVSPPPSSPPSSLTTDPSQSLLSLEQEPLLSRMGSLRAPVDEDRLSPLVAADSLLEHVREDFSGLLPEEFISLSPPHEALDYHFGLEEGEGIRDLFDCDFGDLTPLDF

As to `CCCCN(CCCC)C(=O)N(CCCC)CCCC`, the compound was called inactive in assay [1], in assay [3], in [4], in [6], in [7] and in assay [8]. Also, the outcome in assay [9], in assay [10], in [11], in assay [12], in assay [13] and in assay [14] was inactive. Also, the call in [15] and in assay [16] was inactive. Further, the AC50 in [2] is 44.5 µM (active); in assay [5], 58.5 µM (active); in [17], 51.7 µM (active); in assay [18], 24.5 µM (active).

Take `N[C@@H](Cc1cc(I)c(Oc2cc(I)c(O)c(I)c2)c(I)c1)C(=O)O`: the call in [1], in assay [2], in [3], in assay [19], in assay [5] and in assay [6] was inactive. Moreover, the compound was classed as inactive in [7], in assay [9], in assay [20], in [10], in [12] and in assay [13]. Besides, the result in assay [14], in assay [15], in assay [16] and in [17] was inactive.

Consider `COc1cc(C(C)C)ccc1C`, for which the result in assay [1], in assay [2], in [3], in [19], in assay [5] and in assay [6] was inactive. The call in assay [7], in assay [9], in [20], in [10], in assay [11] and in assay [12] was inactive. Besides, the compound was classed as inactive in [13], in assay [14], in assay [15], in [16], in assay [17] and in assay [18].

For the compound `CCN(CCN)c1cccc(C)c1`, the compound was called inactive in [1], in [2], in [3], in assay [5], in assay [6] and in [7]. Further, the call in assay [8], in [9], in assay [20], in assay [10], in assay [11] and in assay [12] was inactive. Moreover, the result in assay [13], in [14], in assay [15] and in [17] was inactive. Moreover, the AC50 in assay [4] is 50 µM (active).

Regarding `CCCSc1ccc2nc(NC(=O)OC)[nH]c2c1`, the result in [1], in [2], in assay [3], in [19], in assay [5] and in assay [6] was inactive. In addition, the outcome in [7], in [8], in [9], in [10], in [11] and in assay [12] was inactive. Moreover, the result in assay [13], in assay [15], in assay [16] and in [17] was inactive.

Take `O=C(CS)OCCOC(=O)CS`: the outcome in assay [1], in assay [7], in [10], in [11], in [13] and in [14] was inactive. Also, the compound was called inactive in assay [15], in assay [16], in [17] and in assay [18]. Further, the AC50 is 72.7 µM (active) in [3]; 49.1 µM (active) in assay [19]; 24.9 µM (active) in assay [4]; 58.7 µM (active) in assay [5]; 100 µM (active) in [6]; 27.5 µM (active) in assay [8]. For the same compound, the AC50 in assay [20] was 58.7 µM (active).

Consider `CCOC(=O)CCc1ccccc1`, for which the outcome in assay [1], in [2], in [3], in assay [5], in assay [7] and in assay [8] was inactive. The compound was called inactive in assay [9], in [20], in [10], in assay [11], in assay [12] and in assay [13]. In addition, the compound was called inactive in assay [14], in assay [15], in assay [16], in assay [17] and in [18].
